Source: PubChem BioAssay (NCATS)
Unmarked numbers belong to inactive results. Records with an inconclusive call do not appear. Where a call stands in place of a potency, no number is given. Activity calls are given as the source filed them. Unless noted, calls come from the whole dose curve; as a rule, active = well fitted curve in the direction sought with a large enough effect; inconclusive = small, poorly fitted or top-dose-only effect, or another doubt; inactive = no such curve, though single readings can be large; an effect the other way counts as inactive or inconclusive.

What was measured:
[1] = target: Cytochrome P450 2C19 (Homo sapiens) (UniProt P33261); assay: qHTS Assay for Inhibitors and Substrates of Cytochrome P450 2C19 (AID 899); note: nearly all actives have a fitted effect of over 60% in size; note: potency is the fitted concentration of half-maximal effect
How it was run: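 In 50mM KPO4, the reaction held 5nM enzyme and KM-level (10uM) Luciferin-H EGE; it ran 60 min at 37C after NADPH regeneration and a 10 min compound preincubation. Luminescence values were scaled to 57uM ketoconazole as complete inhibition.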

[2] = target: Cytochrome P450 2D6 (Homo sapiens) (UniProt P10635); assay: qHTS Assay for Inhibitors and Substrates of Cytochrome P450 2D6 (AID 891); note: nearly all actives have a fitted effect of over 60% in size; note: potency is the fitted concentration of half-maximal effect
How it was run: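 Human CYP2D6 (5 nM) with 30 uM Luciferin-ME EGE (at Km) in 100 mM KPO4, compound preincubated 10 min, then NADPH regeneration system for 60 min at room temperature. Luciferin read by luminescence; normalized to 1.43 uM quinidine.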

[3] = qHTS Assay for Identification of Small Molecule Agonists for Hypoxia Response Element Signaling Pathway (AID 914; active = well fitted activation curve with a large enough effect in the signal ratio, with a control signal flat, not every such curve was filed as active; the % refers to the signal ratio); conditions: ME-180 HRE-bla reporter, beta-lactamase ratio, CoCl2, 17 h; hits give high values
How it was run: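 ME-180 cells carrying an HRE-driven beta-lactamase reporter were treated with compounds in a titration series plus an EC50 level of CoCl2 for 17 h at 37 degrees Celsius; CCF4 readout as the 460nm/530nm ratio gave AC50 values.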

[4] = Confirmation and Secondary Assay for Modulators of Hemoglobin Beta Chain Splicing at IVS2 654 locus (AID 910);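 note: per-well total GFP intensity by laser scanning cytometry after 2-day treatment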
How it was run: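 HeLa cells stably carrying EGFP interrupted by mutant beta-globin IVS2-654 intron (CMV-driven) were treated with compound for 2 days at 37C; corrected splicing was scored as total peak GFP intensity per well (488 nm excitation, 500-520 nm emission).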

[5] = Confirmation and Secondary Assay for Modulators of Hemoglobin Beta Chain Splicing at IVS2 705 locus (AID 930);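 note: HeLa cells stably expressing the EGFP-705 splicing reporter; series mostly up to about 46 µM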
How it was run: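 HeLa cells stably carrying EGFP interrupted by mutant beta-globin IVS2-705 intron (CMV-driven) were seeded at 500 cells/well, treated next day with compound for 2 days at 37C; corrected splicing restores EGFP, read as total peak GFP intensity per well.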

Sequence of Cytochrome P450 2C19 (Homo sapiens) (P33261 whole entry, looked up): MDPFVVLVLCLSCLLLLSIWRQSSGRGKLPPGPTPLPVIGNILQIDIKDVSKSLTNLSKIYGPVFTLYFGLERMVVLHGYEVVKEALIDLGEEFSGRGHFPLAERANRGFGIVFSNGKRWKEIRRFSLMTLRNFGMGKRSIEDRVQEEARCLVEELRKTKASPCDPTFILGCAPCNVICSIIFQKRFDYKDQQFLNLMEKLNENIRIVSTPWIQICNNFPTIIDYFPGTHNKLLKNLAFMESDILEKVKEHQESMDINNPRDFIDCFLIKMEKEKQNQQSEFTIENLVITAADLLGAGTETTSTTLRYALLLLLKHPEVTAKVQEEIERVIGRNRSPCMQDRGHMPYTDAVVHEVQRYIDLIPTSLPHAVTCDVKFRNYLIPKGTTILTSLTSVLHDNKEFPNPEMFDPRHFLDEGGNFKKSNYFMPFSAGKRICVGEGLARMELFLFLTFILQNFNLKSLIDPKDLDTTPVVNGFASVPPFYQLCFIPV
Sequence of Cytochrome P450 2D6 (Homo sapiens) (P10635 whole entry, looked up): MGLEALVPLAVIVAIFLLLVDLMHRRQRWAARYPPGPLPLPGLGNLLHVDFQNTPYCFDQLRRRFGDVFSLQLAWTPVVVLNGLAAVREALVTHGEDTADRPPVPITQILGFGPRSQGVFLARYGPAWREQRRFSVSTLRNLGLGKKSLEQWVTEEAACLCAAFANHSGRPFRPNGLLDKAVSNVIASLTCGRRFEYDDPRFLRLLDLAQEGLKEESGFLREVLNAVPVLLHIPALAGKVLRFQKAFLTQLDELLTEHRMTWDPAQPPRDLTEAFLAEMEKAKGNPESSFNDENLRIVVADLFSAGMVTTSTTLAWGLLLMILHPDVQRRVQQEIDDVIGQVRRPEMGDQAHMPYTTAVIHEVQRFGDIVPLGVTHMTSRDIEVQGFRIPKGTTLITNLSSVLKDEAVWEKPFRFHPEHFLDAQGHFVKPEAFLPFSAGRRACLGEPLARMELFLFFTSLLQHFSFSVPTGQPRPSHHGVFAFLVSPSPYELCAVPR

With `COC(=O)NC(/C(C(=O)OC)=C(\C)NCc1ccccc1)c1ccc2ccccc2c1` (stereo not drawn) as the molecule, how does the Potency [1] read?
Its Potency is 63.1 nM (active).

What does the source list for `COC(=O)C/C=C\[C@@H](C)[C@@H](/C=N\O[C@@H](C)CN1CCCc2nc(C)c(C)cc21)NS(=O)(=O)c1ccc(C)cc1`?
Potency [2]: 3160 nM (active); activation [3]: 4.52%

With `COC(=O)C/C=C\[C@@H](C)[C@@H](/C=N\O[C@@H](C)c1cn([C@H]2COC[C@H]2O)nn1)OC` as the molecule, how does the Potency [1] read?
The Potency was “inactive”.

Which outcome [4] does the source give for `CNC(C)C1CC[C@H](N)[C@@H](OC2C(N)C[C@H](N)[C@@H](OC3OC[C@](C)(O)C(NC)[C@H]3O)C2O)O1` (stereo partly drawn) here?
The outcome was “inactive”.

And the outcome [5]?
Its outcome is “inactive”.

Which Potency [1] does the source give for `O=C1[C@H]2[C@H]3[C@H](O)[C@H](O)C/C(=N/OCc4ccccc4)[C@H]3CC[C@@H]2C(=O)N1C[C@@H]1CCCO1` here?
The Potency was “inactive”.

Which results are given for `CC1CC[C@@]2(C(=O)O)CC[C@]3(C)C(=CCC4[C@@]5(C)CCC(O)C(C)(C)C5CC[C@@]43C)C2C1C` (stereo partly drawn)?
outcome [4]: inactive; outcome [5]: inactive

With `CCN1C(=O)[C@@H]2[C@H]3C(=CC[C@@H]2C1=O)C1(OCCCO1)[C@H]1O[C@@H]1[C@H]3O` as the molecule, how does the Potency [1] read?
The Potency was 1580 nM (active).

Which outcome [4] does the source give for `CN1C2CC(OC(=O)C(CO)c3ccccc3)C[C@@H]1[C@H]1OC21` (stereo partly drawn) here?
Its outcome is “inactive”.

And the outcome [5]?
Its outcome is “inactive”.

What does the source list for `COC(=O)C1C(O)CC[C@H]2CN3CCc4c([nH]c5ccccc45)C3C[C@H]12` (stereo partly drawn)?
outcome [4]: inactive; outcome [5]: inactive

For `CC(=O)OC[C@H]1O[C@@H](O/N=C2/[C@H]3O[C@@H]3[C@@H](O)[C@H]3[C@H]2CCn2c(=O)n(-c4ccccc4)c(=O)n23)[C@H](OC(C)=O)[C@@H](OC(C)=O)[C@@H]1OC(C)=O`, which Potency [1] is on record?
Its Potency is “inactive”.

Which outcome [4] does the source give for `CC1CC2C3CC(F)C4=CC(=O)C=C[C@@]4(C)[C@@]3(F)C(O)C[C@]2(C)[C@]1(O)C(=O)COC(=O)C(C)(C)C` (stereo partly drawn) here?
The outcome was “inactive”.

What about the outcome [5] of the same molecule?
Its outcome is “inactive”.

For `O=C1C[C@H](c2ccccc2)[C@@H](c2ccc(Br)cc2)O1`, which Potency [1] is on record?
The Potency was 398 nM (active).

For `COC(=O)[C@H](Cc1ccccc1)NC(=O)[C@@H](C)CO`, which Potency [1] is on record?
Its Potency is 1260 nM (active).

What about the activation [3] of the same molecule?
The activation was 5.86%.

For `CC(C)(C)NCC(O)COc1cccc2c1CC(O)C(O)C2` (stereo not drawn), which outcome [4] is on record?
Its outcome is “inactive”.

What about the outcome [5] of the same molecule?
Its outcome is “inactive”.

Which Potency [1] does the source give for `C=CC1=C[C@@H](O)C2OC2C12OCCCO2` (stereo partly drawn) here?
Its Potency is “inactive”.

Which outcome [4] does the source give for `C=C1c2c(Cl)ccc(O)c2C(O)=C2C(=O)[C@]3(O)C(O)=C(C(N)=O)C(=O)C(N(C)C)C3C(O)C12` (stereo partly drawn) here?
The outcome was “inactive”.

What about the outcome [5] of the same molecule?
Its outcome is “inactive”.

For `COc1cc2c(cc1OC)C1C(=O)c3c(cc4c(c3O)C=CC(C)(C)O4)OC1CO2` (stereo not drawn), which outcome [4] is on record?
The outcome was “inactive”.

And the outcome [5]?
Its outcome is “inactive”.

What does the source list for `COc1cc2c(c(OC)c1OC)-c1ccc(OC)c(=O)cc1C(NC(C)=O)CC2` (stereo not drawn)?
outcome [4]: inactive; outcome [5]: inactive

What does the source list for `CC(C)CC1C(=O)N2CCCC2C2(O)O[C@@](NC(=O)C3C=C4c5cccc6[nH]c(Br)c(c56)CC4N(C)C3)(C(C)C)C(=O)N12` (stereo partly drawn)?
outcome [4]: inactive; outcome [5]: inactive

What does the source list for `C[C@@H]1/C=C\CC(=O)OC[C@H](C)C(=O)N[C@@H](C)C(=O)OC1`?
Potency [1]: inactive; activation [3]: 0.738%

Which Potency [1] does the source give for `C#CCCCO/N=C1/C[C@@H](O)[C@@H](O)[C@@H]2[C@@H]3C(=O)N(Cc4ccccc4)C(=O)[C@H]3CC[C@@H]12` here?
Its Potency is “inactive”.

Which Potency [2] does the source give for `CCOC(=O)CCN1C(=O)[C@H]2[C@@H]3[C@H](O)[C@H](O)CC(=O)[C@H]3CC[C@H]2C1=O` here?
Its Potency is “inactive”.

What about the Potency [1] of the same molecule?
The Potency was “inactive”.

And the activation [3]?
The activation was 2.87%.

What does the source list for `Nc1ncn(C2OC(CO)C(O)C2O)c(=O)n1` (stereo not drawn)?
outcome [4]: inactive; outcome [5]: inactive

Which results are given for `CC(CCC(=O)O)C1CCC2C3CC[C@H]4CC(O)CC[C@@]4(C)C3CC[C@@]12C` (stereo partly drawn)?
outcome [4]: inactive; outcome [5]: inactive

With `CO[C@@H]1COC(=O)[C@@H](CCSC)NC(=O)C/C=C\[C@@H](C)COC(=O)[C@H](C)NC(=O)C/C=C\[C@H]1C` as the molecule, how does the Potency [1] read?
The Potency was “inactive”.

For `O=C1[C@H]2[C@H]3[C@H](O)[C@H](O)C/C(=N/OC[C@@H](O)COCc4ccco4)[C@@H]3CC[C@@H]2C(=O)N1C[C@@H]1CCCO1`, which Potency [1] is on record?
Its Potency is “inactive”.

Which Potency [1] does the source give for `CC(C)=NO[C@@H](C)c1cn([C@@H]2COC[C@@H]2O)nn1` here?
The Potency was “inactive”.

For `CO[C@@H]1COC(=O)[C@H]2CCCN2C(=O)[C@@H](C)COC(=O)CCC[C@H]1C`, which Potency [1] is on record?
The Potency was “inactive”.

For `CO[C@@H]1COC(=O)[C@H]2CCCN2C(=O)C/C=C\[C@@H](C)[C@H](OC)COC(=O)[C@H]2CCCN2C(=O)C/C=C\[C@H]1C`, which Potency [1] is on record?
Its Potency is “inactive”.

For `CC(C)=CCC/C(C)=C/CO/N=C1/C[C@@H](O)[C@@H](O)[C@@H]2[C@@H]3C(=O)N(Cc4ccccc4)C(=O)[C@H]3CC[C@@H]12`, which Potency [1] is on record?
Its Potency is “inactive”.

With `c1ccc([C@H]2NCCc3c2[nH]c2ccccc32)cc1` as the molecule, how does the activation [3] read?
Its activation is -22.5%.
